# Experimental data from PubChem BioAssay AID2320 (National Center for Advancing Translational Sciences (NCATS), 2010).
# Results filed as inconclusive are left out. A number with no mark means an inactive call. Activity calls are given as the source filed them. Calls follow the shape of the full dose curve.
# Assay: A qHTS for Small Molecule Inhibitors of Shiga Toxin (Confirmatory); also: nearly all actives have a fitted effect of over 75% in size; as to activity, positive = inhibition of toxin: 0% is about no effect
# Conditions: Cell-based Shiga toxin protection reporter assay; series mostly up to 38.3 µM; activity, positive = inhibition of toxin: at the top concentration
# Potency is read from the fitted curve at half-maximal effect.
SMILES,"activity, positive = inhibition of toxin",Potency
COc1ccccc1CN(Cc1cccnc1)S(=O)(=O)c1ccc(-n2cnnn2)c(OC)c1,-24.3%,
Cc1sc(NC(=O)CCCC(=O)O)c(C(N)=O)c1-c1ccccc1,,11.3 µM (active)
Cc1cc(C)nc(SCC(=O)Nc2cc(C)on2)n1,-32.1%,
N=c1c(S(=O)(=O)c2ccc(Cl)cc2)cc2c(=O)n3ccccc3nc2n1C1CCCCC1,-11.7%,
CCCNC(=O)c1ccc2snnc2c1,-4.26%,
O=C1ON=C(c2ccccc2)/C1=C/c1ccc(OS(=O)(=O)c2ccccc2)cc1,,7.11 µM (active)
Cc1cccc(C(=O)Nc2nnc(SCC(=O)NC3CC3)s2)c1,,4.49 µM (active)
CCOC(=O)C1CCCN(c2nc3ccccc3nc2C(C#N)C(=O)OCC)C1 (stereo not drawn),38.5%,
C/C1=C\[C@@H](O)C(C(C)C)C(OC(=O)c2ccc(O)cc2)C/C(C)=C/CC1 (stereo partly drawn),,17.9 µM (active)
CCOc1ncccc1C(=O)Nc1c(C)n(C)n(-c2ccccc2)c1=O,-36%,
O=C(Cc1cccs1)Nc1nc(-c2ccc(F)c(F)c2)cs1,,6.34 µM (active)
COc1ccccc1C(=O)NNC(=O)c1ccc2ccccc2c1,,0.0006 µM (active)
Cc1cccc(NC(=O)CCN2C(=O)c3ccccc3S2(=O)=O)c1C,,20 µM (active)
COc1ccc(C(=O)CC(=O)C(=O)Nc2ccc(C)cc2Cl)cc1,17.8%,
CCN1CCN(Cc2c(O)ccc3c(=O)c(-c4ccc(OC)c(OC)c4)c(C(F)(F)F)oc23)CC1,91.1%,
CS(=O)(=O)N(CC(=O)Nc1ccccc1Sc1ccccc1)C1CCCCC1,-12.4%,
CCN(C1CCCCC1)S(=O)(=O)c1ccc(S(=O)(=O)NCc2ccncc2)cc1,34.1%,
CSc1nc(C)c2cc(C)oc2n1,-1.75%,
COc1ccc(OCc2cccc(C(=O)O)c2)cc1,,0.0356 µM (active)

SMILES,"activity, positive = inhibition of toxin",Potency
CCC(C)C1C(C#N)=C(N)OC2=C1C(=O)CC(C)(C)C2 (stereo not drawn),15.3%,
O=C(/C=C/Nc1ccc(F)cc1F)c1ccco1,,0.225 µM (active)
COc1ccc2[nH]c(-c3ccccc3)cc(=O)c2c1,,0.0711 µM (active)
Cc1ccc(NC(=O)c2cc(S(=O)(=O)N3CCCCC3)ccc2N2CCOCC2)cc1F,,0.04 µM (active)
CCCc1cc(=O)oc2cc(C)cc(OCC(=O)NCc3ccccn3)c12,-31.3%,
Cn1nccc1C(=O)Nc1sc2c(c1C#N)CCCC2,,20 µM (active)
Cc1cc(Cl)ccc1NC(=O)CN1CCC(C(O)(c2ccccc2)c2ccccc2)CC1,-5.9%,
Cc1cc(C)n(-c2nc3c(c(=O)[nH]c(=O)n3C)n2Cc2cccc(Br)c2)n1,20%,
O=C(Cc1cccs1)Nc1ccc(-c2nnc(-c3ccco3)o2)cc1,,4 µM (active)
Cc1nnc(N2C(=O)C(=O)/C(=C(/O)c3ccc4c(c3)OCCO4)C2c2ccc([N+](=O)[O-])cc2)s1 (stereo not drawn),3.86%,
CNC(=O)CSc1nnc(-c2cc(C)cc(C)c2)o1,43.7%,
Cc1cccc(C(=O)NC(NCCc2ccccc2)C(Cl)(Cl)Cl)c1 (stereo not drawn),24.6%,
N#Cc1cc2c(nc1SCC(=O)Nc1cc(Cl)ccc1Cl)C1CCN2CC1,,12.6 µM (active)
CC1CCC/C=C/C2CC(O)CC2C(O)/C=C/C(=O)O1 (stereo not drawn),,0.565 µM (active)
O=C(/C=C/c1cn(CC(O)CN2CCCCC2)c2ccccc12)c1cccs1 (stereo not drawn),-20.1%,
Cc1cc(C(=O)COC(=O)C2CC2)c(C)n1-c1ccc(F)cc1,,4 µM (active)
COc1ccc(N(CCC#N)S(=O)(=O)c2ccc(Cl)cc2)cc1,5.18%,
COc1ccc(C(=O)Nc2ccccc2C(=O)NCc2ccco2)cc1,,5.65 µM (active)
Cc1cccc(Cn2cc(SCC(=O)Nc3nccs3)c3ccccc32)c1,,8.95 µM (active)
